Experimental data reported in PubChem BioAssay.

Experiments:
[1] = tested on: Human papillomavirus type 1a protein E7 (residues 44-93); assay: HPV1a E7 fragment binders on microarrays, primary screen, biochemical, small-molecule microarray, residues 44-93, 635 nm fluorescence (AID 1108); conditions: small-molecule microarray binding, fluorescence 635 nm; higher = more signal;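 also: E7 fragment applied at 1 µg/mL in TBST for 1 h at 4 C; score combines spot fluorescence with its signal to noise ratio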
[2] = modulators of HCV replicon luciferase signal, primary screen, HCV replication inhibitor project, Huh7 cells, luciferase reporter (AID 1109); conditions: 48 h, higher = more signal;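 also: huh7 hepatoma cells harbouring a luciferase neomycin HCV replicon reporter; luciferase luminescence as measure of HCV replicon replication; test concentration not given here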
[3] = biological target: Left-right determination factor 2 (Homo sapiens) (UniProt O00292); assay: LEFTY2 binders on small-molecule microarrays, primary screen, biochemical, small-molecule microarray, 635 nm fluorescence scan (AID 1110); conditions: LEFTY2 binding, higher = more signal
[4] = biological target: Calmodulin-1 (Homo sapiens) (UniProt P0DP23); assay: CALM1 binders on microarrays, EGTA buffer, profiling panel, biochemical, small-molecule microarray, Cy5-labelled CALM1 (AID 1111); conditions: Cy5-CALM1 binding fluorescence, higher = more signal;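 also: labelled calmodulin applied in Tris saline Tween buffer holding calcium plus EGTA and DTT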
[5] = biological target: Calmodulin-1 (Homo sapiens) (UniProt P0DP23); assay: calcium-bound CALM1 binders on microarrays, profiling panel, artefact control for SMM control-protein annotation, biochemical, small-molecule microarray, Cy5-labelled CALM1, plus calcium (AID 1112); conditions: Cy5-CALM1 binding fluorescence, higher = more signal;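 also: score merges spot fluorescence with signal to noise from triplicate slides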
[6] = small-molecule microarray binders of probe aWnt5a, primary screen, biochemical, biotinylated probe, 635/667 nm fluorescence (AID 1113); conditions: higher = more signal;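 also: score merges 667 nm fluorescence intensity with signal-to-noise per printed feature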
[7] = small-molecule microarray binders of probe aShh, primary screen, biochemical, biotinylated probe, 635/667 nm fluorescence (AID 1114); conditions: higher = more signal;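 also: probe is biotin-labelled aShh protein from a stem cell growth factor screen; measures binding of labelled protein to compounds printed on the slide; score merges feature fluorescence at 667 nm with signal-to-noise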
[8] = small-molecule microarray binders of probe aNog, primary screen, biochemical, biotinylated probe, 635/667 nm fluorescence (AID 1115); conditions: higher = more signal;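 also: probe is biotinylated aNog protein used at 0.15 µg/mL for 1 h at 4 C; z-score combines 667 nm fluorescence of each spot with its signal to noise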
[9] = biological target: Torsin-1A-interacting protein 1 (Homo sapiens) (UniProt Q5JTV8); assay: LAP1 binders from COS7 cell lysate, primary screen, small-molecule microarray, 635/667 nm fluorescence (AID 1116); conditions: COS7-hLAP1 lysate binding, 635 nm fluorescence, higher = more signal
[10] = biological target: Alpha-bungarotoxin (Bungarus multicinctus) (UniProt P60615); assay: alpha-bungarotoxin binders on microarray, profiling panel, artefact control for SMM control protein annotation, biochemical, small-molecule microarray, Alexa647 label, 635/667 nm fluorescence (AID 1117); conditions: alpha-BTX-A647 binding fluorescence, higher = more signal
Sequence of Alpha-bungarotoxin (Bungarus multicinctus) (P60615 whole entry, looked up): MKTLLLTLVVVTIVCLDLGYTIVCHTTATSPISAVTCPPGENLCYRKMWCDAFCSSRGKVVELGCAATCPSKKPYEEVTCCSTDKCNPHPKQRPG

Sequence of Left-right determination factor 2 (Homo sapiens) (O00292 whole entry, looked up): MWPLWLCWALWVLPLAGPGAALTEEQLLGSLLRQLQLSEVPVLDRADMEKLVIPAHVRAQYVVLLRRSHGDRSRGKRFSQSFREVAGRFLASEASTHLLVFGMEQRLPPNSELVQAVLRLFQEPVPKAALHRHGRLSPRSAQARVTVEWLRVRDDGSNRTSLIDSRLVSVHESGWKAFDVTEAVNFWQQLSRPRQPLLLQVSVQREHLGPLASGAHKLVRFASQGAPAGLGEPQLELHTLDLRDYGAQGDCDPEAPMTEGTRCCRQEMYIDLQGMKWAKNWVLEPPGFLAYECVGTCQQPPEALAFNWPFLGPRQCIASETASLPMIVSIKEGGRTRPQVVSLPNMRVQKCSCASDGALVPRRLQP
Sequence of Torsin-1A-interacting protein 1 (Homo sapiens) (Q5JTV8 whole entry, looked up): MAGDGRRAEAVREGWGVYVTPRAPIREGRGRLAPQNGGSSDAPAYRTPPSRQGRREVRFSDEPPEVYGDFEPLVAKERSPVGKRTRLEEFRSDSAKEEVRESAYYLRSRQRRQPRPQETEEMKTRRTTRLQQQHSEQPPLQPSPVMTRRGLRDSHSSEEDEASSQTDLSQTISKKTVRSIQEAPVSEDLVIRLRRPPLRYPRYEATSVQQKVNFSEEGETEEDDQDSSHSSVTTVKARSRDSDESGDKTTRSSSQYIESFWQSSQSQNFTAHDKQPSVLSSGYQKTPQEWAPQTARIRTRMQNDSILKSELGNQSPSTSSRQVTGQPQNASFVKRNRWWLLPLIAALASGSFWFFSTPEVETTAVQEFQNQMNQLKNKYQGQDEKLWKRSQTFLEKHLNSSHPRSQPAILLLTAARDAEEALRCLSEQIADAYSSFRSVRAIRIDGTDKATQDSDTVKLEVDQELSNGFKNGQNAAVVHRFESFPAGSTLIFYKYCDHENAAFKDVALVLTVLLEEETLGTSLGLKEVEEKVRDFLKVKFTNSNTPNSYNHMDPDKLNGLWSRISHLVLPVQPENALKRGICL

Structure (SMILES)	composite z-score [1]	z-score [2]	composite z-score [3]	composite z-score [4]	composite z-score [5]	composite z-score [6]	composite z-score [7]	composite z-score [8]	composite z-score [9]	composite z-score [10]
CC(=O)N1Cc2ccccc2C[C@]2(N=C(c3ccc(OCCCO)cc3)O[C@@H]2c2ccccc2)C1=O	1.1	-1.56	0.179	1.01	0.446	-0.13	0.163	0.682	1.78	1.64
NC(=O)NCC#Cc1ccc2c(c1)[C@]1(C(=O)N2)[C@H](C(=O)O)[C@H]2C(=O)O[C@H](c3ccccc3)[C@H](c3ccccc3)N2[C@@H]1c1ccccc1OCCO	0.497	0.393	0.28	2.05	1.01	0.0354	-0.412	0.91	1.45	3.27
Cc1c(NC(=O)/C(C#N)=C/C=C/c2ccccc2[N+](=O)[O-])c(=O)n(-c2ccccc2)n1C	0.475	-2.79	0.34	0.517	0.188	-0.092	-0.292	-0.527	0.37	0.556
CC(CO)N1C(=O)[C@@H]2C3C(=O)OCCC/C=C\[C@H]3OC23C=CCN(Cn2nnc4ccccc42)C(=O)[C@@H]13 (stereo not given in full)	-1.01	-0.456	-0.214	-0.45	-0.205	-0.152	-0.0553	-0.196	-0.718	-0.559
Cc1ccc(S[C@]2(C(=O)NCCN3CCOCC3)CC(=O)N(Cc3ccccc3C(F)(F)F)[C@@H]2c2ccc(CO)cc2I)cc1	0.323	-1.64	-1.49	-0.69	0.116	-0.0792	-0.0866	0.0331	-0.0897	-0.529
COc1ccc([Si](C)(C)[C@H]2[C@H](CCO)O[C@@]3(C(=O)N(Cc4cccc(N5CCCCC5=O)c4)c4ccccc43)[C@@H]2C)cc1	1.25	-5.07	1	0.557	0.388	-0.0919	0.149	0.304	0.753	1.22
O=C(O)[C@H](Cc1ccccc1)n1cc(-c2ccccn2)nn1	0.55	0.107	-0.0097	0.429	0.33	-0.152	-0.0866	-0.0827	0.524	0.35
CCOc1cc(C(O)C2C=CC3C(=O)N(C4CCCCC4)C(=O)C3N2Nc2ccc(OC)cc2)ccc1O (stereo not given)	1.41	-0.352	0.208	1.13	0.505	0.0182	0.06	0.796	0.327	1.64
CCOc1cc(C(O)C2C=CC3C(=O)N(C)C(=O)C3N2N2CCCCC2)ccc1O (stereo not given)	0.0912	0.403	0.298	-0.0003	-0.393	0.0173	0.199	0.243	-0.283	0.676
O=c1cccc(-c2ccc(C(F)(F)F)cc2)o1	-1.57	0.587	-0.534	-0.271	0.238	-0.0685	0.163	-0.0446	-0.333	-0.364
CCOC(=O)C[C@H]1[C@H](OC(=O)Cc2ccc3c(c2)OCO3)[C@@H](NC(=O)C2CCCCC2)c2cc(OCCCO)ccc2N1C(=O)c1ccc2ccccc2n1	1.33	-1.27	0.924	0.0105	-0.896	-0.1	-0.164	0.0862	0.746	0.663
Cc1ccc(S[C@]2(C(=O)NCC(F)(F)F)CC(=O)N(Cc3ccccc3)[C@@H]2c2ccc(CO)cc2)cc1	-0.341	-1.54	-1.73	-0.23	0.526	-0.169	-0.268	-0.186	0.122	-0.0421
O=C1C[C@]2(c3ccc([N+](=O)[O-])cc3)C(=O)N(Cc3ccccc3)c3cc(CO)ccc3[C@H]2N1CC12CC3CC(CC(C3)C1)C2	-0.864	-0.411	-1.11	-0.393	-0.11	-0.281	-0.408	-0.103	-0.0647	-0.814
COCCOC(=O)N1C(=O)[C@@]2(c3cc(C#CC4=CCCCC4)ccc31)[C@H](c1ccc(O)cc1)N1[C@H](c3ccccc3)[C@H](c3ccccc3)OC(=O)[C@H]1[C@@H]2C(=O)Nc1nc2ccccc2s1	0.909	-0.598	0.494	1.81	0.0702	-0.0654	-0.066	-0.482	1.12	1.21
COC1(C)CN(Cc2ccccc2Br)[C@H](/C=C/c2ccccc2)[C@H](Cc2ccccc2)O1 (stereo not given in full)	-0.579	-1.58	-0.137	-0.0755	-0.412	-0.176	-0.291	-0.169	-0.631	-0.0462
Cc1ccc(S[C@]2(C(=O)O)CC(=O)N(Cc3ccccc3Cl)[C@@H]2c2ccc(CO)cc2)cc1	0.459	-0.828	-1.54	0.459	0.644	-0.192	0.131	0.549	0.0695	1.57
O=C1c2ccccc2[C@](Cc2ccccc2I)(C(=O)NCCN2CCOCC2)[C@H](c2ccc(CO)cc2)N1Cc1ccccc1	1.41	-1.79	0.522	1.25	0.295	0.359	0.385	0.482	0.496	1.64

Structure (SMILES)	composite z-score [1]	z-score [2]	composite z-score [3]	composite z-score [4]	composite z-score [5]	composite z-score [6]	composite z-score [7]	composite z-score [8]	composite z-score [9]	composite z-score [10]
CC(C)N1CC=CC23O[C@@H]4C=CCOC(=O)[C@@H]4[C@H]2C(=O)N(C(C)CO)[C@@H]3C1=O (stereo not given in full)	-0.913	0.187	-1.76	-0.0212	-0.123	-0.196	0.0278	0.141	-0.606	-0.127
COCCOC(=O)N1C(=O)[C@@]2(c3cc(C#CC4(O)CCCCCC4)ccc31)[C@H](C(N)=O)[C@H]1C(=O)O[C@H](c3ccccc3)[C@H](c3ccccc3)N1[C@@H]2c1ccc(O)cc1	1.4	-1.39	0.556	0.36	-0.471	-0.0203	-0.206	0.225	0.0793	0.74
COc1cc2c(cc1OC)CN(C(=O)[C@H]1[C@@H]3C(=O)O[C@@H](c4ccccc4)[C@@H](c4ccccc4)N3[C@@H](c3ccc(OCCO)cc3)[C@]13C(=O)Nc1ccc(C#CC4(O)CCCCCC4)cc13)CC2	1.43	-1.33	1.15	0.91	0.765	-0.236	-0.882	1.72	0.964	0.691
C=C[C@H](COC(C)=O)NS(=O)(=O)c1ccc(Br)cc1	-0.292	0.55	0.0605	-0.173	-0.766	-0.0721	0.0121	-0.219	0.168	0.0669
O=C(O)[C@H]1C[C@H]2C(=O)N3CCC[C@H]3C(=O)N2[C@H]1c1cccc(OCCO)c1	1.1	1.55	0.266	0.0384	0.286	-0.0944	-0.167	0.0951	0.83	1.67
CCOC(=O)C[C@H]1[C@H](OC(=O)c2ccc(-c3ccccc3)cc2)[C@@H](NC(=O)c2ccc3ccccc3n2)c2cc(OCCCO)ccc2N1C(=O)c1ccccc1	1.33	-1.1	0.479	0.992	0.389	-0.0606	-0.0904	-0.302	0.574	0.452
CCCCC(=C=CC[C@@H](O)c1ccc(OCCO)cc1)C[C@@H](O)COCc1ccccc1	-0.548	-1.45	0.141	-0.686	-0.244	0.0044	0.0796	-0.213	1.89	-0.324
O=C(NC1CC1)[C@@H]1c2ccccc2C(=O)N(Cc2ccccc2)[C@H]1c1ccc(CO)cc1	0.511	-0.89	-1.25	-0.564	-0.648	-0.148	0.0099	0.368	0.835	0.406
C[C@@H]1ON(c2ccc(C(=O)OC(C)(C)C)cc2)[C@H](c2ccc(Br)cc2)[C@H]1C(=O)N1C(=O)OC[C@H]1Cc1ccccc1	1.38	1.05	0.498	0.79	-0.115	-0.0643	-0.138	0.25	0.323	0.544
CCOC(=O)C[C@H]1[C@H](OC(=O)c2ccccc2-c2ccccc2)[C@@H](NC(=O)c2ccc3ccccc3n2)c2cc(OCCCO)ccc2N1C(=O)c1ccc2ccccc2n1	0.437	-0.863	0.152	-0.0654	-0.127	-0.174	-0.265	-0.328	0.358	0.567
[N-]=[N+]=Nc1ccccc1[C@@H]1OC(c2ccc(OCCCO)cc2)=N[C@]1(CCS(=O)(=O)c1ccccc1)C(=O)NCCN1CCOCC1	1.47	-0.485	0.382	0.03	0.0093	0.0814	0.337	0.675	1.26	0.737
C=CCN1C(=O)[C@@]2(CCC(=O)OC(C)(C)C)N=C(c3ccc(OCCCO)cc3)O[C@H]2c2ccccc21	1.36	-2.97	0.224	1.47	0.516	0.065	0.0048	-0.226	0.144	0.916
CC(C)C[C@@H]1NC(=O)[C@H]2C[C@@H](C(=O)NCCCCCC[N+](C)(C)C)[C@@H](c3cccc(OCCO)c3)N2C1=O	-0.209	1.79	0.538	-0.432	-0.738	-0.152	-0.0035	-0.378	0.501	0.0962
C=C(COC)/C(=C/C[C@@H](OC(=O)c1ccncc1)c1ccc(OCCO)cc1)c1cnc2ccccc2c1	1.3	-1.59	1.12	0.695	-0.604	0.0151	-0.167	0.827	1.66	1.5
C[C@]12C(=O)N(CCCCCCO)[C@@H]3C(=O)N(c4ccc(Cl)cc4)CC=CC31O[C@@H]1/C=C\CCCOC(=O)C12 (stereo not given in full)	-0.358	-0.67	-1	-0.821	-0.559	0.0297	-0.0813	0.782	0.121	-0.0604
CCCCC(CC)C(O)C1C=CC2C(=O)N(c3ccccc3)C(=O)C2N1Nc1ccc([N+](=O)[O-])cc1 (stereo not given)	1.37	-0.127	0.362	1.68	-0.371	-0.0519	-0.258	-0.623	0.513	1.27
